According to PubChem BioAssay (NCATS):
Results filed as inconclusive are left out. Where a call stands in place of a potency, no number is given. Values without a mark were called inactive. Active and inactive are the calls of the source. Calls follow the shape of the dose curve; as a rule, active = well fitted inhibition curve with a large enough effect; inconclusive = small, poorly fitted or top-dose-only effect; inactive = flat fitted curve, though single readings scatter. Where a SMILES comes first, the peptide text is derived from it. Bridges are numbered along the chain shown (N, C = ends). [ ]: non-standard residue; d: D form. hArg = N=C(N)NCCCC[C@H](N)C(=O)O; Mpa = O=C(O)CCS

Each compound was assayed against Phospholipid hydroperoxide glutathione peroxidase GPX4 (Homo sapiens) (UniProt P36969) (assay: Primary qHTS Assay for Inhibitors of Recombinant Selenoprotein Glutathione Peroxidase 4 (GPX4) (AID 1845192; also: nearly all actives have a fitted effect of over 65% in size)). Details: recombinant GPX4, GR-coupled NADPH fluorescence, 15 min; series mostly up to 50 µM; activity change, negative = inhibition: at the top concentration.
Phospholipid hydroperoxide glutathione peroxidase GPX4 (Homo sapiens), sequence (P36969 whole entry, looked up): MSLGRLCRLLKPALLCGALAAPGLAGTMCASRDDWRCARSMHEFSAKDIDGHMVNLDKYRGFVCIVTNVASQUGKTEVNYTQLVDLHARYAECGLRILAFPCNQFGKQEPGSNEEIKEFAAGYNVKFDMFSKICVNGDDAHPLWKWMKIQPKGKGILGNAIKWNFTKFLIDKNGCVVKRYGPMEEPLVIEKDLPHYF
Description: Assay Provider: Elias S.J. Arner MD PhD.
Department of Medical Biochemistry and Biophysics
Karolinska Institutet, Solna, Stockholm, Sweden
Selenoprotein glutathione peroxidases (GPX), like the ubiquitously expressed GPX1 and the ferroptosis modulator GPX4, enact their antioxidant activities by reducing hydroperoxides using glutathione. […] GPX1 and GPX4 inhibitors have thus shown promise as anti-cancer agents. Existing inhibitors are often promiscuous, or modulate GPX activity only indirectly, so novel direct inhibitors identified through screening against GPX1 and GPX4 could be valuable. Here, we developed optimized glutathione reductase (GR)-coupled GPX assays for the biochemical high-throughput screen (HTS) of almost 12,000 compounds with known mechanisms of action. Initial hits were triaged using a GR counter-screen, assessed for isoform specificity using a separate GPX2 assay, and were assessed for general selenocysteine-targeting activity using a thioredoxin reductase (TXNRD1) assay. With this suite of assays, we identified novel GPX1/GPX2- and GPX4-specific inhibitors and can here present a validated pipeline for future discovery research for selenoprotein-targeting agents.
SEQUENCE No. (e.g., 1, 2, 3, etc.); […] (e.g., Cells, Incubation, Reagent, etc.); VALUE; DESCRIPTION.
1; Reagent 1; 3 uL; 333.33 nM GPx4 enzyme or no enzyme control in 1536-well, black, solid Greiner assay plate.
2; Compound; 25 nL; Kalypsis pin tool (Wako USA) equipped with a 1536-well pin head.
3; Incubation; 30 min; room temperature.
4; Reagent 2; 1 uL; 500 nM GR, 5 mM GSH, 2.5 mM NADPH solution
5; Reagent 3; 1 uL; 2.5 mM CHP in 50% EtOH.
6; Detection; Fluorescence; ViewLux microplate reader, excitation 340 nm and emission 450 nm.
7; Incubation; 15 min; room temperature.
8; Detection; Fluorescence; ViewLux microplate reader, excitation 340 nm and emission 450 nm.
NOTES (numbers refer to Sequence numbers above)
1. 3 µL of 333.33 nM GPX4 and 0.016% BSA in assay buffer (50 mM Tris-HCl, 2 mM EDTA (pH 7.5), 150 mM NaCl) was added to columns 3-48 of 1536-well plates using a BioRAPTR Flying Reagent Dispenser (Let's Go Robotics (LGR), Carlsbad, CA). A no-enzyme control (0.01% BSA in TES assay buffer) was added to columns 1-2.
2. 25 nL, library and DMSO controls were added to each well with a pin tool (Kalypsys).
3. The assay plates were incubated for 30 minutes at room temperature.
4. 1 µL of master mix (500 nM glutathione reductase (GR), 5 mM reduced glutathione (GSH), 2.5 mM NADPH in assay buffer) was added.
5. 1 µL of cumene hydroperoxide (CHP) ([2.5 mM] in 50% EtOH) was then added within 5 minutes to initiate the reaction. Final concentrations were: 200 nM GPX4, 1 mM GSH, 0.5 mM CHP, 0.5 mM NADPH, 100 nM GR, 0.01% BSA.
6. Initial fluorescence readout (t=0) at 340/450 nm was measured using a ViewLux multimodal detector (PerkinElmer, Waltham, MA).
8. Endpoint fluorescence readout (t=15) at 340/450 nm was measured 15 min after room temperature incubation.
`CCOc1ccc(C(=O)OCCN(CC)CC)cc1` was tested, and the “activity change, negative = inhibition” value was 3.03%. `CCN[C@H]1CN(CCCOC)S(=O)(=O)c2sc(S(N)(=O)=O)cc21` was tested, and the “activity change, negative = inhibition” value was -8.4%. For `O=C1C(c2[nH]c3ccccc3c2O)=Nc2ccccc21`, the “outcome” value was “inactive”. For `C[C@@H]1O[C@@H](OC[C@H]2O[C@@H](Oc3c(-c4ccc(O)c(O)c4)oc4cc(O)cc(O)c4c3=O)[C@H](O)[C@@H](O)[C@@H]2O)[C@H](O)[C@H](O)[C@H]1O`, the “outcome” value was “inactive”. For `Cc1ccccc1N=Nc1ccc(N=Nc2c(O)ccc3ccccc23)c(C)c1`, the “outcome” value was “inactive”. For `O=C(O)CNC(=O)c1ccccc1I`, the “activity change, negative = inhibition” value was -7.47%. In the case of `NCc1ccc(S(N)(=O)=O)cc1`, the “outcome” value is reported as “inactive”. In the case of `Cc1c(C)c2c(c(C)c1OC(=O)c1cccnc1)CC[C@@](C)(CCC[C@H](C)CCC[C@H](C)CCCC(C)C)O2`, the “activity change, negative = inhibition” value is reported as 4.55%. With `CC(C)(C)NCC(O)COc1cccc2c1CCC(=O)N2` (stereo not given) the “activity change, negative = inhibition” value was -6.07%. In the case of `CC(=O)NS(=O)(=O)c1ccc(N)cc1`, the “outcome” value is reported as “inactive”. `COC(=O)c1cccnc1` was tested, and the “outcome” value was “inactive”. For `O=C(Cn1ccnc1[N+](=O)[O-])NCc1ccccc1`, the “outcome” value was “inactive”. With `COc1ccc(O)cc1` the “outcome” value was “inactive”. In the case of `C[n+]1ccccc1/C=N/O`, the “outcome” value is reported as “inactive”. For `CCCCCOC(=O)Nc1nc(=O)n([C@@H]2O[C@H](C)[C@@H](O)[C@H]2O)cc1F`, the Potency was “inactive”. `COc1ccccc1OC(=O)Oc1ccccc1OC` was tested, and the “outcome” value was “inactive”. For `CCOC(=O)[C@H](CCc1ccccc1)N[C@@H](C)C(=O)N1CCC[C@H]1C(=O)O`, the Potency was “inactive”. For `C1CCN2C[C@@H]3C[C@@H](CN4CCCC[C@@H]34)[C@H]2C1`, the “activity change, negative = inhibition” value was 2.1%. In the case of `CC(=O)Nc1ccc(C(=O)O)cc1`, the “activity change, negative = inhibition” value is reported as 4.65%. For `CC1CC(OC(=O)c2ccccc2O)CC(C)(C)C1` (stereo not given), the “outcome” value was “inactive”. `NC(=O)[C@@H]1CSSCCC(=O)N[C@@H](CCCCN=C(N)N)C(=O)NCC(=O)N[C@@H](CC(=O)O)C(=O)N[C@@H](Cc2c[nH]c3ccccc23)C(=O)N2CCC[C@H]2C(=O)N1` ([Mpa][hArg]GDWPC-NH2; disulfide 1-7) was tested, and the “activity change, negative = inhibition” value was -1.39%. For `CC[N+](C)(CC)CCOC(=O)C1c2ccccc2Oc2ccccc21`, the “outcome” value was “inactive”. With `CO[C@@]1(NC(=O)C(C(=O)O)c2ccc(O)cc2)C(=O)N2C(C(=O)O)=C(CSc3nnnn3C)CO[C@@H]21` (stereo not given in full) the “activity change, negative = inhibition” value was 3.72%. For `COc1ccccc1Oc1c(NS(=O)(=O)c2ccc(C(C)(C)C)cc2)nc(-c2ncccn2)nc1OCCO`, the “activity change, negative = inhibition” value was -18.7%. With `Cc1ccsc1/C=C/C1=NCCCN1C` the “outcome” value was “inactive”. `C[C@@H](N)C(=O)O` was tested, and the “outcome” value was “inactive”. In the case of `c1ccc2[nH]ccc2c1`, the “activity change, negative = inhibition” value is reported as -15.9%. With `Cc1c(I)c(=O)n(-c2ccccc2)n1C` the “outcome” value was “inactive”. `CCOC(=O)[C@H](CCc1ccccc1)N[C@@H](C)C(=O)N1Cc2cc(OC)c(OC)cc2C[C@H]1C(=O)O` was tested, and the “outcome” value was “inactive”. With `CC(=O)OCC(=O)[C@@]1(O)CC[C@H]2[C@@H]3CCC4=CC(=O)C=C[C@]4(C)[C@@]3(F)[C@@H](O)C[C@@]21C` the “activity change, negative = inhibition” value was 0.46%. For `CCc1cccc(CC)c1NC(=O)CN(CC(=O)O)CC(=O)O`, the “outcome” value was “inactive”. `O=C(CCBr)N1CCN(C(=O)CCBr)CC1` was tested, and the “activity change, negative = inhibition” value was -1.33%. For `NS(=O)(=O)c1cc(C2(O)NC(=O)c3ccccc32)ccc1Cl` (stereo not given), the “activity change, negative = inhibition” value was -1.31%. With `CN1CCCN=C1COC(=O)C(O)(c1ccccc1)C1CCCCC1` (stereo not given) the “activity change, negative = inhibition” value was -7.36%. With `Cc1cc(C)nc(NS(=O)(=O)c2ccc(N)cc2)n1` the “activity change, negative = inhibition” value was 4.96%. For `CC(CN(C)C)C(C)(O)Cc1ccc(Cl)cc1` (stereo not given), the “outcome” value was “inactive”. For `COc1ccccc1OCC(O)CO` (stereo not given), the “activity change, negative = inhibition” value was -7.27%. With `Cc1c(NC(=O)c2cccnc2)c(=O)n(-c2ccccc2)n1C` the “outcome” value was “inactive”. `Cc1onc(-c2ccccc2)c1-c1ccc(S(N)(=O)=O)cc1` was tested, and the Potency was “inactive”. With `NC(=O)CCCCC1CCSS1` (stereo not given) the “activity change, negative = inhibition” value was -9.99%.
